# Data published in PubChem BioAssay.
# Assay: small molecules captured by biotinylated probe aFSTL3 – biochemical, small-molecule microarray, fluorescence 635/667, stem cell growth factor project, primary screen (AID 1064);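 also: measures binding of the biotinylated anti-FSTL3 antibody to printed compounds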
# Conditions: higher = more signal
row,SMILES,composite z-score
1,CC1CC/C=C\[C@H]2OC34C=CCN(c5ccc6ccccc6c5)C(=O)[C@H]3N(C(CO)C(C)C)C(=O)[C@@H]4C2C(=O)O1 (stereo not given in full),-0.729
2,COCCOC(=O)N1C(=O)[C@@]2(c3cc(C#CCC(C(=O)OC)C(=O)OC)ccc31)[C@H](c1ccc(OCCO)cc1)N1[C@H](c3ccccc3)[C@H](c3ccccc3)OC(=O)[C@H]1[C@@H]2C(=O)N1CCN(c2ncccn2)CC1,-0.372
3,CCOC(=O)[C@H]1C/C=C/C[C@H](C(=O)OCC)C(=O)O[C@H]2[C@@H](OC)O[C@H](CO)[C@@H](OC(=O)Nc3ccc(OC)cc3)[C@@H]2OC1=O,-0.0119
4,O=C1O[C@@H](c2ccccc2)[C@@H](c2ccccc2)N2[C@@H](c3ccc(O)cc3)[C@]3(C(=O)Nc4ccc(C#CC5=CCCCC5)cc43)[C@@H](C(=O)N3CCN(c4ncccn4)CC3)[C@H]12,-0.397
5,CCCCN1CC=CC23O[C@@H]4/C=C\CCC(C)OC(=O)C4[C@H]2C(=O)N(CCCCCCO)[C@@H]3C1=O (stereo not given in full),0.666
6,CCOC(=O)C[C@H]1[C@H](OC(=O)c2ccc(-c3ccccc3)cc2)[C@@H](NC(=O)c2ccc3ccccc3n2)c2cc(OCCCO)ccc2N1C(=O)c1ccccc1,-0.497
7,COc1ccc(NN2C(C(O)c3ccccn3)C=CC3C(=O)N(C4CCCCC4)C(=O)C32)cc1 (stereo not given),-0.218
8,COc1cc(OC)c(C(O)C2C=CC3C(=O)N(c4ccccc4)C(=O)C3N2Nc2ccc(C#N)cc2)cc1Br (stereo not given),1.03
9,COc1ccc([Si](C)(C)[C@H]2[C@H](CCn3cc([C@H](O)c4ccccc4)nn3)O[C@@]3(C(=O)N(Cc4ccc(N5CCOC5=O)cc4)c4ccccc43)[C@@H]2C)cc1,0.365
10,CCCCC(CC)C(O)C1C=CC2C(=O)N(c3ccccc3)C(=O)C2N1Nc1ccc([N+](=O)[O-])cc1 (stereo not given),-0.294
